# Screening results as filed in PubChem.
# Cycloheximide cs = Cycloheximide Counterscreen for Small Molecule Inhibitors of Shiga Toxin. cell reporter, cycloheximide protein synthesis inhibition counterscreen. max response, %. actives 12% (n = 300,000); in the data active = max response mostly above about 13%, no sharp cut-off; inactive = mostly below about 14%; note: read at 38.3 µM for the half of the compounds with a filed dose; 0% is about no effect
# SARS PLP yeast = qHTS of Yeast-based Assay for SARS-CoV PLP | S. cerevisiae expressing SARS-CoV PLpro, growth rescue | Potency, µM (series often up to 32.9 µM), for inactives: at the highest dose activity, positive = growth rescue, actives largely listed as activators | actives 0.19% (n = 330,000); calls by dose curve; note: potency is the fitted concentration of half-maximal effect; 0% is about no effect; nearly all actives have a fitted effect of over 55% in size
# Pf growth 48h = Primary qHTS for delayed death inhibitors of the malarial parasite plastid, 48 hour incubation; P. falciparum luciferase growth in erythrocytes, 48 h; Potency, µM (top dose mostly 28.7 µM), without a hit: at the top dose activity change, negative = inhibition, usual class: inhibitors; actives 5.9% (n = 310,000); note: potency is the fitted concentration of half-maximal effect; % is set by controls: 0 for no effect and ±100 for the full control effect
#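 A one-generation exposure of luciferase-tagged malaria parasites in RPMI 1640/Albumax erythrocyte culture, 37 C and 5% CO2. Inhibition is inferred from decreased luminescence after adding detection reagent.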
# Shiga inhibitor = A qHTS for Small Molecule Inhibitors of Shiga Toxin; actives 9.2% (n = 290,000); Vero cells, Shiga toxin protein synthesis inhibition reporter; inhibition, % at 38.7 µM; AID 2315, 2010; in the data active = inhibition mostly above about 28%, no sharp cut-off; inactive = mostly below about 43%; note: 0% is about no effect
# NS1 function inh = qHTS Assay for Inhibitors of Influenza NS1 Protein Function; Potency, µM (titrated, usually from 46.1 µM), inactives show top-dose activity, positive = more growth; actives 0.4% (n = 270,000); calls by dose curve; note: potency is the fitted concentration of half-maximal effect; actives are rising curves; nearly all actives have a fitted effect of over 50% in size
#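 In this qHTS, NS1 from influenza A is expressed in budding yeast, where it slows growth. Cells are switched from glucose to 2% galactose medium (pH 6.0, -URA), treated with compound, and growth recovery is read at OD600.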
# Pf growth 96h = Primary qHTS for delayed death inhibitors of the malarial parasite plastid, 96 hour incubation | actives 6.9% (n = 320,000) | Potency, µM (top dose mostly 28.7 µM), inactives show top-dose activity change, negative = inhibition, usual class: inhibitors | P. falciparum luciferase reporter growth, 96 h; note: potency is the fitted concentration of half-maximal effect; % is set by controls: 0 for no effect and ±100 for the full control effect
#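 Delayed-death screen, second-generation endpoint: infected erythrocytes, 2% hematocrit, 0.05% parasitemia final; 96 hours at 37 C, 5% CO2; luciferase detection reagent; luminescence decrease equals reduced growth.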
# The depositor's hits bear a star; ? = inconclusive; . = no result given; [ ] = another dose, or the depositor's remark. In the library only some 21% were active in any assay of this set; here they are far more common. Unless noted, calls come from the whole dose curve; as a rule, active = well fitted inhibition curve with a large enough effect; inconclusive = small, poorly fitted or top-dose-only effect, or another doubt; inactive = no such curve, though single readings can be large or run the other way.
SMILES,Cycloheximide cs,SARS PLP yeast,Pf growth 48h,Shiga inhibitor,NS1 function inh,Pf growth 96h
CC1(C)C=Cc2c(c3c(c4c(=O)c(-c5ccc(O)cc5)coc24)OC(C)(C)CC3)O1,1,-6%,?,-15,5%,9.3µM*
O=C(NCC(=O)N1CCCC1)c1cccs1,17*,1%,35%,26*,-4%,.
COc1ccc(OCC2CCCN(Cc3nc(CC4CC4)no3)C2)cc1 (stereo not drawn),19*,-1%,17%,24,-10%,?
Cc1nn2c(N3CCN(CCO)CC3)c3c(nc2c1-c1ccccc1)CCCC3,-1,0%,8.3µM*,-13,-2%,?
CN(C)N1C(N)=C(C#N)C(c2ccc3c(c2)OCO3)C2=C1CC(C)(C)CC2=O (stereo not drawn),-2,3%,-15%,-4,3%,?
COc1ccc(N2CCN(CC(=O)NC(=O)NC(C)(C)C)CC2)cc1,8,0%,-15%,-4,.,38%
C/C(=N\OCC(=O)Nc1nc2ccccc2s1)c1ccccc1,10,-29%,4%,14,-20%,54%
Cc1nnc(SCC(=O)NNC(=O)c2ccc(Cl)cc2)s1,-3,2%,1%,-7,13%,15%
C/C=C(\C)CN1CCCC(N(C)CCc2ccc(OC)c(OC)c2)C1 (stereo not drawn),-3,3%,?,-3,4%,-2%
Cc1cnc(C(=O)N2CCN(S(=O)(=O)c3ccc4ccccc4c3)CC2)cn1,5,14%,.,27,-2%,9.3µM*
O=C(Nc1ccc2c(c1)CCC2)c1cccs1,54*,-4%,-26%,62*,-32%,-19%
COc1ccc(Oc2ccc(C(F)(F)F)cc2N)cc1,29*,0%,?,56*,-5%,40%
COc1ccc2c(c1)OC[C@H]1[C@H]2N2C(=O)CN(Cc3ccc(Cl)cc3)C(=O)[C@@]2(C)[C@H]1c1ccccc1,.,-4%,2.9µM*,.,.,?
CC(C)(C)c1ccc(Cn2cnc(-c3ccc([N+](=O)[O-])cc3)c2)cc1,40*,4%,67%,54*,1%,?
Cc1ccccc1C(=O)NNC(=S)NC(=O)c1ccccc1,17*,-62%,?,28*,-137%,?
Cc1ccc(C)c(N2CCN(C(=O)CCCOc3cc(=O)n(C)c4ccccc34)CC2)c1,-1,1%,?,7,-69%,.
FC(F)Oc1ccc(NC(=S)NC2CCCCCCC2)cc1,34*,28%,?,65*,-19%,?
COc1cc(C(=O)Oc2cc(C)cc(C)c2)cc(OC)c1OC,1,26%,15µM*,-2,5%,-15%
Cc1ccc(C(=O)Nc2ccc(S(=O)(=O)N3CCc4ccccc43)cc2)o1,1,.,?,9,-48%,.
OCCCN1CCN(CCOc2ccccc2-c2ccccc2)CC1,1,-6%,?,9,1%,10µM*
CCc1nnc(NC(=O)C2Cc3ccccc3CN2S(=O)(=O)CC)s1 (stereo not drawn),20,-3%,8%,20,.,45%
O=c1n(Cc2ccccc2Cl)nc2n1-c1ccccc1SC2,48*,-2%,45%,40*,-2%,50%
O=Nc1ccc(NOC(=O)c2ccccc2Br)cc1,85*,-59%,-2%,127*,-39%,-18%
S=c1[nH]c(-c2ccccc2)cn1-c1ccccc1,16,3%,-19%,21,-8%,?
CC1=CC(=O)CC(C)(C)[C@@]1(O)/C=C/[C@@H](C)O[C@@H]1O[C@H](CO)[C@@H](O)[C@H](O)[C@H]1O,.,5%,.,.,.,.
O=C1C(C=NCc2cccnc2)=C(O)c2ccccc21,72*,-2%,58%,101*,-4%,4%
COc1ccc(CN(CC2CCC(C(=O)O)CC2)C(=S)Nc2cccc(C)c2)cc1 (stereo not drawn),2,-8%,-35%,12,.,-30%[1.15 µM]
O=P(O)(O)CP(=O)(O)O,-3,4%,12%,34,1%,-7%
